Experimental findings from PubChem BioAssay (NCATS) are described below.

Each structure is given as a SMILES string. Inconclusive results are not listed. Calls of active or inactive are those of the source. Calls follow the shape of the dose curve; as a rule, active = well fitted inhibition curve with a large enough effect; inconclusive = small, poorly fitted or top-dose-only effect; inactive = flat fitted curve, though single readings scatter.

What all share (test): qHTS profiling for inhibitors of Plasmodium falciparum proliferation (AID 504749); also: nearly all actives have a fitted effect of over 60% in size
Holding throughout (conditions): P. falciparum in erythrocytes, SYBR Green DNA, 72 h; series mostly up to 28.7 µM
On the technique in general: qHTS replaces the single test concentration by a dilution series.

The subject of one assay is ATS95. The gist of the method: (§1)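 Three-day growth assay of blood-stage parasites in erythrocytes (0.3% parasitemia, 2.5% hematocrit) at 37 C, 5% CO2, quantified by SYBR Green DNA staining after overnight detergent lysis.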
A further assay relates to C2A. An outline of the steps:
as §1

Another assay concerns CP191. An outline of the steps:
as §1

The next assay concerns CP192. An outline of the steps:
as §1

A further assay has as its system CP194. An outline of the steps: as §1
The next assay relates to CP201. The gist of the method: as §1
Another assay concerns CP203. An outline of the steps:
as §1

A further assay relates to CP215. An outline of the steps:
as §1

A further assay relates to CP185. The gist of the method: as §1
In another assay the test system is CP211. An outline of the steps:
as §1
Potency is read from the fitted curve at half-maximal effect.

For the molecule `COc1cccc2c1C(=O)c1c(O)c3c(c(O)c1C2=O)C[C@@](O)(C(=O)CO)C[C@@H]3O[C@H]1C[C@H](N)[C@H](OC2CCCCO2)[C@H](C)O1` (some centres undefined), the Potency with ATS95 is 3.98 µM (active); in the assay on C2A it was 8.91 µM (active); with CP191, 8.91 µM (active); with CP192 it was 8.49 µM (active); in the assay with CP194 it was 9.53 µM (active); with CP201, 9.53 µM (active). For the same molecule, the results for the Potency in the assay with CP203 and in the assay on CP215 were 4.78 µM (active) and 6.75 µM (active), respectively.

Consider `COc1ccc([C@@H]2CNC(=O)C2)cc1OC1CCCC1`, for which the Potency result in the assay on C2A, with CP185, in the assay with CP191, with CP192, in the assay on CP194 and in the assay with CP201 was “inactive” in each case. The Potency result in the assay on CP203, with CP211 and in the assay with CP215 was “inactive” in each case.

For the molecule `COc1ccc2c(c1OC)C(=O)OC2[C@H]1c2c(cc3c(c2OC)OCO3)CCN1C` (some centres undefined), the Potency entry with ATS95, with C2A, in the assay on CP185, in the assay on CP191, in the assay on CP192 and in the assay on CP194 was “inactive” in each case. In addition, the Potency entry in the assay with CP201, with CP203, with CP211 and in the assay on CP215 was “inactive” each time.

For the molecule `Nc1nc2c(c(=O)[nH]1)N(C=O)[C@H](CNc1ccc(C(=O)N[C@@H](CCC(=O)O)C(=O)O)cc1)CN2`, the Potency entry in the assay with ATS95, with C2A, with CP185, in the assay with CP191, in the assay with CP192 and in the assay on CP194 was “inactive” throughout. The Potency result in the assay on CP201, in the assay on CP203, in the assay on CP211 and with CP215 was “inactive” throughout.

Take `OCC(O)C(O)C(O)CO` (centres undefined): the Potency result in the assay on ATS95, in the assay with C2A, with CP185, in the assay with CP191, in the assay with CP192 and with CP194 was “inactive” in each case. In addition, the Potency entry in the assay on CP201, in the assay with CP203, in the assay on CP211 and in the assay on CP215 was “inactive” throughout.

For the molecule `CCC(C(=O)O)C1CCC(C)C(C(C)C(O)C(C)C(=O)C(CC)C2OC3(C=CC(O)[C@@]4(CC[C@](C)(C5CC[C@@](O)(CC)C(C)O5)O4)O3)C(C)CC2C)O1` (some centres undefined), the Potency in the assay with ATS95 is 1.12 µM (active); in the assay with C2A, 1.12 µM (active); in the assay with CP185, 1.26 µM (active); in the assay on CP191, 1 µM (active); in the assay on CP192, 0.849 µM (active); in the assay on CP194 it was 0.601 µM (active). The Potency in the assay with CP201 is 0.953 µM (active); with CP203, 0.269 µM (active); in the assay with CP211, 0.536 µM (active); with CP215 it was 0.675 µM (active).

Take `CCCCCCCCCCCC(CC1OC(=O)C1CCCCCC)OC(=O)C(CC(C)C)NC=O` (centres undefined): the Potency in the assay with ATS95 was 0.794 µM (active); with C2A it was 0.562 µM (active); in the assay on CP185, 0.708 µM (active); with CP191, 0.562 µM (active); in the assay on CP194 it was 9.53 µM (active). The Potency entry with CP192 and in the assay with CP201 was “inactive” in each case.
